# Screening results (PubChem BioAssay)
# TDP-43 tox inh: TDP-43 toxicity inhibition in yeast; yeast TDP-43 toxicity rescue, BacTiter-Glo growth, 24 h; Potency, µM (top dose mostly 46.1 µM), hits mostly activators; hit rate 0.45% among 45,000; active means well fitted activation curve with a large enough effect; further: 0% is about no effect; nearly all actives have a fitted effect of over 55% in size
#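 TDP-43-expressing yeast, pregrown in raffinose, seeded at OD600 0.02 in galactose medium with compound for 24 hr at 30 deg C. Growth read by BacTiter-Glo luminescence, so rescue of toxicity appears as activation.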
# An asterisk follows results filed as active; i = inactive. Only a selection was taken, and hits are over-represented in it overall. Potency means the concentration at half of the fitted maximal effect.
SMILES,TDP-43 tox inh
O=C(CNC(=O)C1COc2ccccc2O1)N/N=C\c1cccc(O)c1 (stereo not drawn),i
COc1cccc(N2CCN(c3c4c(nc5nncn35)CCC4)CC2)c1,i
O=C(Cn1c(=O)oc2cc(S(=O)(=O)N3CCCC3)ccc21)Nc1ccc(F)cc1F,i
COc1ccccc1C(=O)Nc1cccc(NC(=O)c2ccccc2C)c1,14.1µM*
O=C(Nc1cc2c(cc1[N+](=O)[O-])OCCO2)c1cccnc1,i
Cc1cc(C)cc(-n2c3ccc(NC(=S)NC4CCCCC4)cc3c(=O)n2C)c1,i
Cc1ccc2c(c1)C(=O)C(=O)N2Cc1ccc(OCCC(C)C)cc1,i
CCC(C)NC(=O)c1ccc2c(c1)N(Cc1ccccc1)C(=O)c1ccccc1S2(=O)=O (stereo not drawn),i
Cc1ccc([N+](=O)[O-])cc1NC(=S)NC(=O)c1cccnc1,i
Clc1cccc(N2CCN(c3c4c(nc5nncn35)CCC4)CC2)c1,i
Cc1cc(C(=O)Cn2cnc3cc(F)ccc3c2=O)c(C)n1C1CC1,i
COC(=O)Oc1ccc(/C=C/C(=O)OC(C)C)cc1OC(=O)OC,14.1µM*
COc1cccc(/C=N/NC(=O)c2nc(-c3ccccc3)cc(-c3ccccc3)n2)c1O,12.6µM*
Cc1ccc(S(=O)(=O)c2nnn3c2nc(NC2CCCCC2)c2sccc23)cc1C,i
COc1cccc(C(=O)N(Cc2ccc(N(C)C)cc2)Cc2ccco2)c1,i
CNc1oc(/C=C/c2cc(OC)c(OC)c(OC)c2)nc1C#N,i
Cc1ccc(CN(C(=O)COc2ccc(F)cc2)C2CCS(=O)(=O)C2)o1 (stereo not drawn),i
CC(=O)CSc1ncnc2scc(-c3ccc(F)cc3)c12,i
O=C(NC(=S)NNC(=O)c1ccccc1O)c1cccnc1,i
CNc1cnc(-c2ccccc2OC)cn1,i
O=C(NCc1ccco1)c1ccc2c(c1)N(Cc1ccccc1)C(=O)c1ccccc1S2(=O)=O,i
CCOc1ccc(NC(=O)CSc2ccc3ccccc3n2)cc1,i
Cc1c(C(=O)NCc2cccc(Br)c2)oc2ccc3c(c12)C(=O)CC(C)(C)O3,i
Nn1c(=O)c2ccccc2n2c(SCc3ccccc3)nnc12,i
O=C(Nc1ccc(Oc2cccnc2)cc1)c1ccccc1Cl,i
SMILES,TDP-43 tox inh
O=C(COc1c(F)c(F)c(C(F)(F)F)c(F)c1F)Nc1ccc(N2CCOCC2)c(Cl)c1,12.6µM*
Fc1ccc(Nc2ncnc3sccc23)cc1,11.2µM*
O=C(NC(=S)Nc1ccccc1)c1ccc(-c2ccccc2)cc1,i
COCCCNC(=O)c1ccc2nc([C@@H]3O[C@H](CO)[C@H](O)[C@H](O)[C@H]3O)[nH]c2c1,i
COc1ccc(OC)c(CNC(=O)C(C)n2c(C)c3cnn(-c4ccccc4)c(=O)c3c2C)c1 (stereo not drawn),i
Cc1ccc(N(C)S(=O)(=O)c2cccc(C(=O)OCC(=O)c3c(N)n(C)c(=O)n(C)c3=O)c2)cc1,i
COc1cccc(/C=N/NC(=O)N/N=C/c2cccc(OC)c2O)c1O,i
Cc1ccc(C)c(N2CCN(c3cc(C)nc4c(-c5ccc(Cl)cc5)c(C)nn34)CC2)c1,i
COc1cccc2cc(C(=O)OCC(=O)NC3CCCC(C)C3C)c(=O)oc12 (stereo not drawn),i
O=C(O)c1nn(CCOc2ccc(Cl)cc2Cl)c(=O)c2ccccc12,i
COc1ccc(Br)cc1C(=O)Nc1ccc(C(=O)O)cc1,4.47µM*
